The text below walks through data of PubChem BioAssay AID2275 (Broad Institute, 2010).

The whole screen tested about 30,000 compounds, of which about 190 (0.63%) were called active. Rule as the data show it: active = viability loss activity score above about 50%; inconclusive = no clear call, values can overlap the other calls; inactive = below about 35%. Many of the other results were omitted from the sample, so actives are more common in it than they were.

The nature of this test: BJeLR cell viability loss, primary screen, luminescence, CellTiterGlo ATP (AID 2275).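 Also: higher score means fewer live cells and less ATP luminescence.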 The settings on record: BJeLR fibroblasts viability, 48 h, hits give high values, HRASV12, hTERT and SV40 LT/ST transformed, concentration not given here. For orientation: Cellular ATP, detected with luciferase, serves as a proxy for viable cell number.
Regarding `COc1cc2c(C(=O)N3CCN(c4ccccc4)CC3)cn(CC(C)C)c(=O)c2cc1OC`, the viability loss activity score is -11.1% (inactive). As for `CC(C)(C)C1=CC(=Nc2ccccc2N)C=C(C(C)(C)C)C1O` (stereo not drawn), the viability loss activity score is -0.524% (inactive). The same measure for `CCOC(=O)N1CCN(C(=O)CSc2ncnc3c2nnn3Cc2ccc(F)cc2)CC1`: -1.44% (inactive). For `CC1OC(OC2C(OC3C(O[C@H]4CC[C@@]5(C)C(CC[C@]6(C)C5CC=C5[C@@H]7CC(C)(C)C[C@@H](O)[C@]7(C)CC[C@]56C)C4(C)C)OC(C(=O)O)C(O)C3O)OC(CO)C(O)C2O)C(O)C(O)C1O` (stereo partly drawn), the viability loss activity score was 2.12% (inactive). The same measure for `CCOC(=O)c1cc(-c2ccc(C)cc2)n(CC(=O)NCC2CCCO2)c1C` (stereo not drawn): -1.7% (inactive). With `Cc1ccc(NC(=S)Nc2ccc(C)cc2)cc1`, the viability loss activity score is 2.21% (inactive). To `C=CCSc1nnc2n1CCCN2C(=O)Nc1cccc(Cl)c1` belongs -3.59% (inactive); to `CCOC(=O)C1C=C2C(=O)N3C=CC=CC3N=C2N(C(C)C)C1=NC(C)=O` (stereo not drawn), -1.61% (inactive); to `CC1(C)CC[C@]2(C(=O)O)CC[C@]3(C)C(=CCC4[C@@]5(C)CC[C@H](OC6O[C@H](CO)[C@@H](O)[C@H](O[C@@H]7O[C@H](CO)[C@@H](O)[C@H](O)[C@H]7O)[C@H]6O)C(C)(C)C5CC[C@]43C)[C@@H]2C1` (stereo partly drawn), 17.9% (inactive). Regarding `Cc1ccc(S(=O)(=O)N(C)C[C@@H]2Oc3c(NC(=O)NC(C)C)cccc3C(=O)N([C@H](C)CO)C[C@H]2C)cc1`, the viability loss activity score was 0.297% (inactive). To `Cc1ccc(S(=O)(=O)n2c(C)cc(C(=O)O)c2C)cc1` belongs -6.81% (inactive); to `O=C(NCCc1ccccc1)c1ccc(NC2=NC3CS(=O)(=O)CC3S2)cc1` (stereo not drawn), 2.13% (inactive). With `COc1ccc2[nH]c3c(=O)n(Cc4ccc(C(=O)NCc5cccnc5)cc4)c(=S)[nH]c3c2c1`, the viability loss activity score is 2.75% (inactive). The same measure for `CN(Cc1ccccc1)C(=O)c1cc(-c2ccc(Cl)cc2)on1`: 3.08% (inactive). As to `Oc1ccc(CN2CCCC2)c2cccnc12`, the viability loss activity score was -4.68% (inactive). Take `O=C1CSC(c2ccc(Cl)cc2)N1Nc1nc(Nc2ccccc2)nc(N2CCCCC2)n1` (stereo not drawn): the viability loss activity score was -7.31% (inactive).

On to `O=C1C2=C(Nc3ccccc3S(=O)(=O)C2c2ccc(Cl)cc2)c2ccccc21` (stereo not drawn), for which the viability loss activity score was 0.962% (inactive). To `NC1=NC(=O)C(Cc2cccc(Cl)c2)S1` (stereo not drawn) belongs -0.141% (inactive); to `Cc1ccc(-n2nnnc2-c2cnn(-c3ccccc3)c2C)cc1`, -4% (inactive); to `CCc1ccc(NC(=O)c2sc3[nH]c(=O)c(C(=O)O)cc3c2N)cc1`, -3.87% (inactive). To `O=C(CCc1nc2sc3c(c2c(=O)[nH]1)CCCC3)NC1CCCC1` belongs 1.97% (inactive); to `Cc1ccc(NC2CCCCC2NS(=O)(=O)c2ccccc2)cc1` (stereo not drawn), 8.06% (inactive); to `CC(C)n1c(SCC(=O)O)nc2cc(Cl)ccc21`, 2.11% (inactive). The same measure for `CCN(C(=O)CSc1nc2ccccc2c2nc3ccccc3n12)c1cccc(C)c1`: 0.323% (inactive); for `Cc1oc2cc(Br)c(OC(=O)c3ccco3)cc2c1C(=O)OC(C)C`: -1.39% (inactive); for `O=C(NCCc1ccccc1)c1nnc(Cc2ccc(F)cc2)o1`: -0.807% (inactive).

As for `CC1CCCCN1C(=O)CSc1nc(-c2ccccc2)cc(C(F)(F)F)n1` (stereo not drawn), the viability loss activity score is -1.5% (inactive).

As for `Cc1ccc(S(=O)(=O)N(C)C[C@@H]2Oc3ccc(NS(=O)(=O)c4cccs4)cc3C(=O)N([C@@H](C)CO)C[C@H]2C)cc1`, the viability loss activity score was -3.75% (inactive). The same measure for `COc1ccc(S(=O)(=O)NCCN2CCOCC2)cc1-c1nnc2c3ccccc3c(C)nn12`: 13.3% (inactive); for `CC(=O)NC(c1ccccc1)c1ccc2cccnc2c1O` (stereo not drawn): 76.4% (active); for `C[C@H](CO)N1C[C@H](C)[C@H](CN(C)S(=O)(=O)c2cccs2)Oc2c(NC(=O)Nc3ccc4c(c3)OCO4)cccc2C1=O`: 1.64% (inactive). `Cc1nnn(C23CC4CC(CC(CC(=O)Nc5ccc(Cl)cc5)(C4)C2)C3)n1`: the viability loss activity score was -2.2% (inactive). To `COC(=O)C1=C(C)NC2=C(C(=O)c3ccccc32)C1c1ccc(OC)cc1` (stereo not drawn) belongs -2.35% (inactive); to `Cc1noc(C)c1NC(=O)Nc1ccc2c(c1)C(=O)N([C@H](C)CO)C[C@H](C)[C@H](CN(C)Cc1ccc(-c3ccccc3)cc1)O2`, -1.86% (inactive). To `CCN(/C=C1\SC(=S)N(c2ccc(OC)cc2)C1=O)CC` belongs -2.34% (inactive). The same measure for `CC1=C(C(=O)OCc2ccccc2)OC(N)=C(C#N)C1c1ccc(F)cc1` (stereo not drawn): 1.52% (inactive).

For the compound `CCC(Sc1nc2ccsc2c(=O)n1Cc1ccccn1)C(=O)Nc1cccc(OC)c1` (stereo not drawn), the viability loss activity score is -2.12% (inactive). For the compound `COc1ccc(NC(=S)N2CCCC(c3ccccc3)=N2)cc1`, the viability loss activity score is -2.21% (inactive). The same measure for `O=c1n(Cc2ccccc2)c2ccccc2n1Cc1ccccc1`: 6.4% (inactive); for `C[C@H]1CN([C@@H](C)CO)C(=O)c2cc(NC(=O)Cc3cn(C)c4ccccc34)ccc2O[C@H]1CN(C)Cc1ccc(Cl)c(Cl)c1`: -2.28% (inactive); for `COc1ccc(-c2nn(-c3ccc(C)c(Cl)c3)c3c2cnc2ccc(F)cc23)cc1OC`: -4.15% (inactive).

As to `O=S(=O)(Nc1ccccc1C(F)(F)F)c1ccc2c(c1)CCO2`, the viability loss activity score is 2.04% (inactive). The same measure for `C[C@@H]1CN([C@H](C)CO)C(=O)c2cc(NS(=O)(=O)c3cccs3)ccc2O[C@H]1CN(C)Cc1ccncc1`: 1.52% (inactive); for `CCOc1cc(CNc2ccc(OC)cc2)ccc1OCC(=O)NC(C)(C)C`: -0.358% (inactive); for `COc1ccc(S(=O)(=O)Nc2cccc3c2O[C@@H](CN(C)Cc2ccc(-c4ccccc4)cc2)[C@H](C)CN([C@H](C)CO)C3=O)cc1`: 1.26% (inactive). As for `CSc1nc(COc2ccc(C(C)(C)C)cc2)nc(-n2cccc2)c1C#N`, the viability loss activity score was -2.33% (inactive). The same measure for `CCCC(=O)N1CCC(c2c[nH]c3ccccc23)(c2c[nH]c3ccccc23)CC1`: 5.31% (inactive); for `COCc1cc(C)nc2sc(C(N)=O)c(N)c12`: 6.31% (inactive).

In the case of `COC(=O)c1ccccc1Oc1c(F)c(F)nc(N2CCOCC2)c1F`, the viability loss activity score was 2.06% (inactive). To `O=C(NCCCN1CCCC1)c1cc(-c2ccncc2)nc2ccccc12` belongs 3.5% (inactive); to `CC(=O)Nc1ccc(Nc2c3c4c(cccc4[nH]c2=O)C(=O)c2ccccc2-3)cc1`, 59.2% (active); to `C=CCC(c1cc(Cl)ccc1N)S(=O)(=O)c1ccc(C)cc1` (stereo not drawn), 0.759% (inactive). To `CC(=O)NN1C(=O)c2ccccc2NC1c1ccccc1` (stereo not drawn) belongs -1.21% (inactive); to `O=C(Nc1cccnc1)c1cc2c(s1)-c1ccccc1CC2`, 2.6% (inactive). The same measure for `Nn1c(C(=O)N2CCCC2)nc2ccccc2c1=O`: -0.611% (inactive); for `CC1=C(C(=O)Nc2ccccc2Br)C2(CCCCC2)OC1=O`: -3.85% (inactive); for `Cc1noc(C)c1S(=O)(=O)Nc1ccc2c(c1)C(=O)N([C@@H](C)CO)C[C@H](C)[C@H](CN(C)Cc1ccc(C(=O)Nc3ccccc3N)cc1)O2`: 6.72% (inactive). For the compound `O=c1cc(N2CCN(c3ccccc3)CC2)[nH]c(=O)n1-c1ccc(Cl)cc1`, the viability loss activity score is 2.58% (inactive). To `COc1ccc(/C=C2\SC(=O)N(c3ccc(C)cc3)C2=O)cc1` belongs -2.92% (inactive). To `Cc1cccc(C(=O)Nc2ccc(NC(=O)c3ccco3)cc2)c1` belongs 0.303% (inactive); to `O=C1c2ccccc2C(=O)N1CCCC(=O)n1ccc2ccccc21`, -4.38% (inactive); to `CC(C)Nc1ccc(-n2nc3ccccc3[n+]2[O-])cc1`, 2.31% (inactive). The same measure for `CC(C)NC(=O)Nc1ccc2c(c1)C(=O)N([C@@H](C)CO)C[C@H](C)[C@H](CN(C)S(=O)(=O)c1cccs1)O2`: -2.18% (inactive); for `Cc1cccc(C)c1N=C1Oc2ccccc2NC1(C)c1ccccn1` (stereo not drawn): -0.212% (inactive). Regarding `C/C=C(/C)C(=O)O[C@H]1CC(C)(C)C[C@H]2C3=CCC4[C@@]5(C)CC[C@H](O[C@@H]6O[C@H](C(=O)O)[C@@H](O[C@@H]7O[C@H](CO)[C@H](O)[C@H](O)[C@H]7O[C@@H]7O[C@H](CO)[C@@H](O)[C@H](O)[C@H]7O)[C@H](O)[C@H]6O[C@@H]6O[C@@H](C)[C@H](O)[C@@H](O)[C@H]6O)C(C)(C)C5CC[C@@]4(C)[C@]3(C)[C@@H](OC(C)=O)[C@@H](O)[C@@]12COC(C)=O` (stereo partly drawn), the viability loss activity score is 72.5% (active). To `C[C@H]1O[C@@H](O[C@H]2[C@@H](O)C[C@H](O[C@H]3[C@@H](O)C[C@H](O[C@H]4CC[C@]5(C)C6C[C@@H](O)[C@]7(C)[C@@H](C8=CC(=O)OC8)CC[C@]7(O)C6CC[C@@H]5C4)O[C@@H]3C)O[C@@H]2C)C[C@H](O)[C@@H]1O` (stereo partly drawn) belongs 129% (active); to `N=c1n(CC(=O)c2ccc(Cl)c(Cl)c2)c2ccccc2n1Cc1ccccc1`, 0.84% (inactive). Turning to `C=CCn1c(SCc2ccc(C(=O)O)cc2)nnc1-c1cccc(OC)c1`, the viability loss activity score is -6.6% (inactive).
